# Data published in PubChem BioAssay (Tox21).
# Several values for one entry are separate records, joined by “and”; a condition that tells them apart may be missing. Equal entries are not always repeated. Results filed as inconclusive are left out. Entries that show only a call come without a potency. Some structures have more than one record in an assay (separate samples or runs), and their calls can disagree. Activity calls are given as the source filed them. Calls follow the shape of the dose curve; as a rule, active = well fitted cell-killing curve with a large enough effect in the repeat runs; inconclusive = weak or mixed curves, or effect the other way; inactive = flat fitted curve, though single readings scatter.
# Experiment: qHTS RealTime-Glo MT Cell Viability Assay in HepG2 cells - 40 hour (AID 1224870); also: nearly all actives have a fitted effect of over 50% in size
# Conditions: RealTime-Glo luminescence; series mostly up to 76.8 µM
# Text: National Center for Advancing Translational Sciences [NCATS]
# NIH Chemical Genomics Center [NCGC]
# U.S. Environmental Protection Agency [EPA]
# National Institutes of Environmental Health Sciences [NIEHS]
# National Toxicology Program [NTP]
# U.S. Food and Drug Administration [FDA]
# Measure of cell viability is critical in the cell-base assay. Analysis of cell viability is necessary for the characterization of cell responses to cytotoxic drugs and environmental stress. A RealTime-Glo MT Cell Viability Assay to monitor cell viability in real time of continues cell culture during 40 hours of compound treatment was used to screen Tox21 10K library compounds in HepG2 cells. The RealTime-Glo MT Cell Viability Assay is a nonlytic, homogeneous, bioluminescent method to measure cell viability in real time using a simple, plate-based method. The assay involves adding NanoLuc luciferase and a cell-permeant prosubstrate to cells in culture. Viable cells reduce the proprietary prosubstrate to generate a substrate for NanoLuc luciferase. This substrate diffuses from cells into the surrounding culture medium, where it is rapidly used by the NanoLuc Enzyme to produce a luminescent signal. The signal correlates with the number of viable cells, making the assay well suited for cytotoxicity studies.
# Tox21 Assay Protocol Summary:
# The mixture of HepG2 cell suspension and reagents were dispensed at 600cells/6 ul/well in 1536-well tissue culture treated black solid bottom plates using a Multidrop dispenser. After the assay plates were incubated at a 37 C/5% CO2 incubator for 5 hours, 23 nL of compounds dissolved in DMSO, positive and negative controls was transferred to the assay plate by a pintool work station. The plates were incubated at 37 C for 40 hours. The luminescence intensity were measured at 0h, 8h, 16h, 24h, 32h and 40h time points using ViewLux plate reader during compound treatment.
# Potency is read from the fitted curve at half-maximal effect.
row,SMILES,Potency
1,CN(C)[C@@H]1C(=O)C(C(N)=O)=C(O)[C@@]2(O)C(=O)C3=C(O)c4c(O)cccc4[C@@](C)(O)[C@H]3[C@H](O)[C@@H]12,inactive
2,CCCCCCCCCCCCOS(=O)(=O)O,inactive
3,CCCCn1cc[n+](C)c1C,inactive and 22.1 µM (active)
4,CCn1cc[n+](C)c1C,inactive
5,O=C(O)C(Cl)Cl,inactive
6,O=[N+]([O-])O,inactive
7,CCCCCCCCCCCCCCCCn1cc[n+](C)c1,inactive and 39.2 µM (active) and 31 µM (active)
8,O=[N+]([O-])c1ccccc1O,inactive
9,O=c1[nH]c(=O)n(Cl)c(=O)n1Cl,inactive
10,O=P1(N(CCCl)CCCl)NCCCO1 (stereo not given),inactive
11,CC[N+]1(C)CCCC1,inactive
12,C[C@]12CCC(=O)C=C1CC[C@@H]1[C@@H]2CC[C@]2(C)C(=O)CC[C@@H]12,inactive
13,O=c1nc(O)n(Cl)c(=O)n1Cl,inactive
14,Nc1ccc(-c2ccc(N)cc2)cc1,inactive
15,CCCCCCCCn1cc[n+](C)c1,inactive
16,O=C(O)C(Cl)(Cl)Cl,inactive
17,CCC[N+]1(C)CCCC1,inactive and 34.9 µM (active)
18,Oc1ccccc1-c1ccccc1,inactive
19,CC[n+]1ccccc1,inactive and 34.8 µM (active)
20,COP(=O)(OC)C(O)C(Cl)(Cl)Cl (stereo not given),inactive

row,SMILES,Potency
1,Nc1ccc(Cl)cc1,inactive
2,O=C(O)COc1ccc(Cl)cc1Cl,inactive
3,CCOP(=S)(OCC)Oc1ccc2c(C)c(Cl)c(=O)oc2c1,inactive
4,CNC,inactive
5,COc1ccc(N)cc1,inactive
6,O=C(O)c1nc(Cl)ccc1Cl,inactive
7,CCCCCCn1cc[n+](C)c1,inactive and 35.4 µM (active)
8,COCC(=O)N(c1c(C)cccc1C)C(C)C(=O)OC (stereo not given),inactive
9,CCCC[n+]1ccc(C)cc1,inactive
10,CCCCCC[n+]1ccccc1,inactive
11,Nc1ccccc1,inactive
12,C=CCOC(Cn1ccnc1)c1ccc(Cl)cc1Cl (stereo not given),inactive
13,CCCC[n+]1cccc(C)c1,inactive and 49.6 µM (active)
14,CC(Cl)(Cl)C(=O)O,inactive
15,CCCCCCCCCCn1cc[n+](C)c1,inactive
16,CCC(=O)C(CC(C)N(C)C)(c1ccccc1)c1ccccc1 (stereo not given),inactive
17,Cc1cc(Cl)ccc1N,inactive
18,O=C(O)CC(O)(CC(=O)O)C(=O)O,inactive
19,OCCOc1ccccc1,inactive
20,C1CCC(NC2CCCCC2)CC1,inactive
